The panel holds about 79,000 compounds, 15% with a hit somewhere; the sample as a whole holds those more often. Unmarked numbers belong to inactive results. Activity calls are given as the source filed them. Rule as the data show it: active = growth inhibition above about 70%; inactive = the rest.
Test: NCI Yeast Anticancer Drug Screen. Data for the cln2 rad14 strain (AID 165);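 also: 0% = growth equal to vehicle treated cultures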
Settings: S. cerevisiae cln2 rad14 strain, at 50.0 µM, hits give high values
Outline: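 Growth of compound-exposed yeast (cln2 rad14 genotype) measured and expressed as inhibition relative to vehicle.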
For `O=C(CCCc1ccccc1)OCC(=O)c1ccc(-c2ccccc2)cc1`, the growth inhibition was 3.45%.
In the case of `O=COC1CC2CC1c1ccccc12` (stereo not given), the growth inhibition is reported as -7.8%.
`Cc1cccc(C(O)(c2cccc(C)c2)C2(O)CCCCC2)c1` showed a growth inhibition of 21.2%.
In the case of `c1ccc2c(c1)NCCOCCNc1ccccc1OCCNCCO2`, the growth inhibition is reported as -4.1%.
`CC(SSc1ccc(C(C)(C)C)cc1)c1ccccc1` (stereo not given) showed a growth inhibition of -35.4%.
`O=C1C(N=Nc2ccc(S(=O)(=O)Nc3ccccn3)cc2)C(=O)N(c2ccccc2)C(=S)N1c1ccccc1` showed a growth inhibition of 18.3%.
In the case of `COc1ccc(NS(=O)(=O)c2ccc(N=Cc3c4ccccc4nc4ccccc34)cc2)nn1`, the growth inhibition is reported as 79.9% (active).
Compound `CN(C)CCCN1c2ccccc2Sc2ccc3ccccc3c21` has a growth inhibition of -25.9%.
With `COC(=O)C1(CC(=O)C2CC2)NC(=S)NC(=O)C1C#N` (stereo not given) the growth inhibition was -8.6%.
For `O=C1N=C(c2ccccc2)C(c2ccccc2)N1` (stereo not given), the growth inhibition was -3.85%.
`COc1ccc(C(=O)C[n+]2cc(Br)cc(Br)c2)cc1` showed a growth inhibition of -3.95%.
For `C=C1C(=O)OC2/C=C(\C)C(OC(C)=O)C3OC3C(C)(O)CC(OC(=O)/C(C)=C/C)C12` (stereo not given), the growth inhibition was -5.2%.
`CC(=O)N/C(=C\c1ccccc1)C(N)=O` gave a growth inhibition of 0.6%.
In the case of `CNC(=S)N(C)/N=C/c1ccccc1`, the growth inhibition is reported as -28.9%.
`N#CC(c1ccccc1)N(CCCCCCN(C(=O)c1ccccc1)C(C#N)c1ccccc1)C(=O)c1ccccc1` (stereo not given) showed a growth inhibition of 13.1%.
With `CCOC(=O)c1cccc(NC(=O)CCl)c1` the growth inhibition was 26%.
For `CC1(C)C(C#N)C1C1=C(N2CCOCC2)[C@]2(C)C(OC(=O)c3ccccc3)CC[C@@H]2C1` (stereo not given in full), the growth inhibition was 7.7%.
Compound `CC(=O)Nc1ccc2ccccc2c1SC1CC(=O)N(c2ccccc2)C1=O` (stereo not given) has a growth inhibition of -23.4%.
In the case of `Clc1ccc(CSc2cnnc(Cl)c2SCc2ccc(Cl)cc2)cc1`, the growth inhibition is reported as 22.8%.
In the case of `CN(C(=O)Sc1ccc([N+](=O)[O-])cc1)c1ccc([N+](=O)[O-])cc1`, the growth inhibition is reported as 4.05%.
In the case of `Nc1nc2c(ccc3ccccc32)[nH]1`, the growth inhibition is reported as 6.5%.
For `O=[N+]([O-])C(C(Cl)=C(Cl)Cl)=C(n1nnc2ccccc21)n1nnc2ccccc21`, the growth inhibition was 27.1%.
`CC(=O)S` showed a growth inhibition of -24.2%.
Compound `O=C(O)C(c1cccs1)C1(O)CCCCC1` (stereo not given) has a growth inhibition of -1.65%.
In the case of `CCOC(=O)c1[nH]c(COC(C)=O)c2c1CCCCCCCCCC2`, the growth inhibition is reported as 41.2%.
With `O=C(CC(=O)c1ccccc1)Cc1ccccc1.O=C(CC(=O)c1ccccc1)Cc1ccccc1.[Cu]` the growth inhibition was 12.7%.
For `CCOC(=O)c1ccccc1[N+](=O)[O-]`, the growth inhibition was -11.7%.
For `O=C(NN(C(=O)c1ccc([N+](=O)[O-])cc1)c1ccccc1)c1ccc([N+](=O)[O-])cc1`, the growth inhibition was 21.4%.
`CC(=O)N1CCC(=O)/C(=C/c2ccccc2)C1` showed a growth inhibition of 15.9%.
`CC(=O)c1ccc(OC(=O)Nc2ccc(Cl)cc2)cc1` gave a growth inhibition of -2.3%.
Compound `CC(=O)Nc1cc(Cl)ccc1SC1OC(COC(C)=O)C(OC(C)=O)C(OC(C)=O)C1OC(C)=O` (stereo not given) has a growth inhibition of -44.2%.
Compound `CNC(=S)Nc1cccc(C)c1` has a growth inhibition of -8.55%.
Work on `Cc1ccc(-n2nc(C)cc2C)nn1` yielded a growth inhibition of -25.7%.
For `CCC(C(C)O)[N+](=O)[O-]` (stereo not given), the growth inhibition was 4.15%.
`CC(=O)Nc1ccc(/C=C2\C(=O)Nc3ccccc32)cc1` showed a growth inhibition of -11.8%.
For `CN1CCN(C)c2nc3ccccc3nc21`, the growth inhibition was -12.1%.
Work on `CC(C)CCCC(C)C1CCC2(C)C3CCC4C(C)(C)C(OCC(C)(C)C)CCC4(C)C3CCC12C` (stereo not given) yielded a growth inhibition of 7.3%.
`Cc1cccc(/C=C(\C#N)C(=O)c2ccccc2)c1` gave a growth inhibition of 5.75%.
`CC1CC(C)OC(C)(c2ccccc2)O1` (stereo not given) showed a growth inhibition of -33.1%.
`CC(Br)CCc1ccccc1Br` (stereo not given) showed a growth inhibition of -39.5%.

Test: NCI Yeast Anticancer Drug Screen. Data for the bub3 strain (AID 167)
Settings: S. cerevisiae bub3 mutant strain, at 50.0 µM, hits give high values
Outline: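 Steps: expose the mutant yeast strain to compound; grow alongside vehicle-treated cultures; measure growth; express inhibition against the vehicle cultures.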
`O=C(CCCc1ccccc1)OCC(=O)c1ccc(-c2ccccc2)cc1` gave a growth inhibition of 12.8%.
In the case of `O=COC1CC2CC1c1ccccc12` (stereo not given), the growth inhibition is reported as -3.85%.
Work on `Cc1cccc(C(O)(c2cccc(C)c2)C2(O)CCCCC2)c1` yielded a growth inhibition of 1%.
Work on `c1ccc2c(c1)NCCOCCNc1ccccc1OCCNCCO2` yielded a growth inhibition of 30.1%.
`CC(SSc1ccc(C(C)(C)C)cc1)c1ccccc1` (stereo not given) showed a growth inhibition of 10.2%.
`O=C1C(N=Nc2ccc(S(=O)(=O)Nc3ccccn3)cc2)C(=O)N(c2ccccc2)C(=S)N1c1ccccc1` showed a growth inhibition of -1.25%.
With `COc1ccc(NS(=O)(=O)c2ccc(N=Cc3c4ccccc4nc4ccccc34)cc2)nn1` the growth inhibition was 93.5% (active).
In the case of `CN(C)CCCN1c2ccccc2Sc2ccc3ccccc3c21`, the growth inhibition is reported as 8.95%.
Work on `COC(=O)C1(CC(=O)C2CC2)NC(=S)NC(=O)C1C#N` (stereo not given) yielded a growth inhibition of -21.4%.
Compound `O=C1N=C(c2ccccc2)C(c2ccccc2)N1` (stereo not given) has a growth inhibition of -0.4%.
Work on `COc1ccc(C(=O)C[n+]2cc(Br)cc(Br)c2)cc1` yielded a growth inhibition of 14.1%.
`C=C1C(=O)OC2/C=C(\C)C(OC(C)=O)C3OC3C(C)(O)CC(OC(=O)/C(C)=C/C)C12` (stereo not given) showed a growth inhibition of -29.7%.
For `CC(=O)N/C(=C\c1ccccc1)C(N)=O`, the growth inhibition was 36%.
In the case of `CNC(=S)N(C)/N=C/c1ccccc1`, the growth inhibition is reported as -7.15%.
`N#CC(c1ccccc1)N(CCCCCCN(C(=O)c1ccccc1)C(C#N)c1ccccc1)C(=O)c1ccccc1` (stereo not given) gave a growth inhibition of 40.4%.
`CCOC(=O)c1cccc(NC(=O)CCl)c1` gave a growth inhibition of 39.9%.
In the case of `CC1(C)C(C#N)C1C1=C(N2CCOCC2)[C@]2(C)C(OC(=O)c3ccccc3)CC[C@@H]2C1` (stereo not given in full), the growth inhibition is reported as 12.4%.
Compound `CC(=O)Nc1ccc2ccccc2c1SC1CC(=O)N(c2ccccc2)C1=O` (stereo not given) has a growth inhibition of -15.8%.
Compound `Clc1ccc(CSc2cnnc(Cl)c2SCc2ccc(Cl)cc2)cc1` has a growth inhibition of -2.15%.
`CN(C(=O)Sc1ccc([N+](=O)[O-])cc1)c1ccc([N+](=O)[O-])cc1` showed a growth inhibition of 31.4%.
`Nc1nc2c(ccc3ccccc32)[nH]1` showed a growth inhibition of 10.3%.
`O=[N+]([O-])C(C(Cl)=C(Cl)Cl)=C(n1nnc2ccccc21)n1nnc2ccccc21` showed a growth inhibition of 19%.
Work on `CC(=O)S` yielded a growth inhibition of 6.35%.
Compound `O=C(O)C(c1cccs1)C1(O)CCCCC1` (stereo not given) has a growth inhibition of -2.5%.
`CCOC(=O)c1[nH]c(COC(C)=O)c2c1CCCCCCCCCC2` gave a growth inhibition of 5%.
Work on `O=C(CC(=O)c1ccccc1)Cc1ccccc1.O=C(CC(=O)c1ccccc1)Cc1ccccc1.[Cu]` yielded a growth inhibition of 12.2%.
With `CCOC(=O)c1ccccc1[N+](=O)[O-]` the growth inhibition was 6.7%.
`O=C(NN(C(=O)c1ccc([N+](=O)[O-])cc1)c1ccccc1)c1ccc([N+](=O)[O-])cc1` gave a growth inhibition of 12.8%.
Work on `CC(=O)N1CCC(=O)/C(=C/c2ccccc2)C1` yielded a growth inhibition of 17.6%.
Compound `CC(=O)c1ccc(OC(=O)Nc2ccc(Cl)cc2)cc1` has a growth inhibition of 29.6%.
`CC(=O)Nc1cc(Cl)ccc1SC1OC(COC(C)=O)C(OC(C)=O)C(OC(C)=O)C1OC(C)=O` (stereo not given) showed a growth inhibition of 4.6%.
Compound `CNC(=S)Nc1cccc(C)c1` has a growth inhibition of -10.4%.
For `Cc1ccc(-n2nc(C)cc2C)nn1`, the growth inhibition was 26.6%.
`CCC(C(C)O)[N+](=O)[O-]` (stereo not given) gave a growth inhibition of 7.25%.
`CC(=O)Nc1ccc(/C=C2\C(=O)Nc3ccccc32)cc1` showed a growth inhibition of -8.5%.
For `CN1CCN(C)c2nc3ccccc3nc21`, the growth inhibition was -6.85%.
For `CC(C)CCCC(C)C1CCC2(C)C3CCC4C(C)(C)C(OCC(C)(C)C)CCC4(C)C3CCC12C` (stereo not given), the growth inhibition was -0.15%.
With `Cc1cccc(/C=C(\C#N)C(=O)c2ccccc2)c1` the growth inhibition was -5.25%.
For `CC1CC(C)OC(C)(c2ccccc2)O1` (stereo not given), the growth inhibition was -18.5%.
Work on `CC(Br)CCc1ccccc1Br` (stereo not given) yielded a growth inhibition of 19.9%.

— PubChem BioAssay (NCI)
